Screens from PubChem.
Giardia FBPA inh – Giardia lamblia aldolase inhibition | purified Giardia FBPA | AID 2451 | Potency, µM (highest dose often 59.6 µM), actives largely listed as inhibitors | A8B2U2 | 0.71% of 290,000 active; further: nearly all actives have a fitted effect of over 55% in size
Target sequence (A8B2U2 whole entry, looked up): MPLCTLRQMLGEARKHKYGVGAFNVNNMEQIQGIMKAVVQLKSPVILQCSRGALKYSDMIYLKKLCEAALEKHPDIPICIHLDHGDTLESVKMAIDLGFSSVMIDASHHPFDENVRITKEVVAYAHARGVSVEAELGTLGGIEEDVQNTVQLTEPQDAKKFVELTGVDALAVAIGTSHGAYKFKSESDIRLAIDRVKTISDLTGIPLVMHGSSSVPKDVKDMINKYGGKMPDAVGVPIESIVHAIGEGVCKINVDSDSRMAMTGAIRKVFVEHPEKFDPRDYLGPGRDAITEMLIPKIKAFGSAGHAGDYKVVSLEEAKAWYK
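Giardia FBPA (40 nM reagent) was preincubated 10 min at RT with compound (up to 57.5 uM final), then substrate plus GAPDH/TPI/NAD/arsenate coupling system with diaphorase/resazurin was added; resorufin fluorescence (525/598 nm) was read after 20 min.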
Cycloheximide cs – counter-screen hit for Shiga toxin inhibitors, cycloheximide | cell reporter, cycloheximide protein synthesis inhibition counterscreen | max response, % | 12% of 300,000 active | AID 2314; in the data active means max response mostly above about 13%, no sharp cut-off; inactive means mostly below about 14%; further: read at 38.3 µM for the half of the compounds with a filed dose
Shiga toxin inh – Shiga toxin inhibition | 9.2% of 290,000 active | inhibition, % at 38.7 µM | Vero cells, Shiga toxin protein synthesis inhibition reporter; in the data active means inhibition mostly above about 28%, no sharp cut-off; inactive means mostly below about 43%
NS1 function inh – inhibitors of influenza NS1 protein function; AID 2326; 0.4% of 270,000 active; Potency, µM (highest dose often 46.1 µM); calls by dose curve; further: actives are rising curves; nearly all actives have a fitted effect of over 50% in size
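S. cerevisiae expressing influenza A NS1, grown in glucose, washed, then diluted 1:100 into pH 6.0 -URA galactose medium with 23 nl compound. Growth recovery read as OD600; NS1-free strain serves as control.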
LmPK inh – LmPK (Leishmania mexicana) enzyme inhibition. Q27686. purified LmPK, Kinase-Glo ATP luminescence, 1 h. Potency, µM (titrated, usually from 57.5 µM), actives largely listed as inhibitors. 0.37% of 290,000 active. AID 1721
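In 50 mM imidazole pH 7.2 with 7 mM MgCl2, LmPK (0.1 nM) turned over PEP (0.5 mM) and ADP (0.1 mM) for 1 h at room temperature. Luciferase read-out of ATP.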
Of the large screens only hits and unclear results are named; the others gave an inactive call. This is a sample that favours compounds with a hit; in the whole collection about 14% have one here. Unless noted, the call rests on the fitted dose curve; in most records, active means well fitted curve in the direction sought with a large enough effect; inconclusive means small, poorly fitted or top-dose-only effect, or another doubt; inactive means no such curve, though single readings can be large; an effect the other way counts as inactive or inconclusive.

CCCCS(=O)(=O)N1CN(S(=O)(=O)CCCC)C2NC(=O)NC21 (stereo unspecified)	Cycloheximide cs 45.2, NS1 function inh inconclusive
O=C(/C=C1\C(=O)Nc2ccccc21)/C=C1\C(=O)Nc2ccccc21	Cycloheximide cs 15, LmPK inh inconclusive
COc1ccc(NC(=O)Nc2ccc(F)cc2)cn1	Cycloheximide cs 29, Shiga toxin inh 34
COc1ccc(NC2=NCCC2)cc1	NS1 function inh inconclusive
Cc1cccc(C(=O)NC(=S)Nc2ccc(Cc3ccncc3)cc2)c1	none
Cc1cc(=S)nc(-c2ccccn2)[nH]1	none
COc1ccc(NC(=O)C2CCCN2S(=O)(=O)c2cccc3cccnc23)cc1OC (stereo unspecified)	none (no result: Giardia FBPA inh)
COc1ccc(OC)c(N/C=C/C(=O)c2ccc(OC)c(OC)c2)c1	Cycloheximide cs 15.0
COC(=O)c1cc(-c2ccccc2)n[nH]1	none
COc1ccc(-c2nc3ccccc3o2)cc1NC(=O)COc1ccc(C(C)(C)C)cc1	none (no result: Giardia FBPA inh, NS1 function inh, LmPK inh)
CC(C)NOC(=O)c1ccc(Cl)cc1	Cycloheximide cs 46.4 (no result: NS1 function inh)
O=C(NCC(=O)N1CCCCC1)c1ccc2ccccc2c1	Cycloheximide cs 34.2 (no result: Giardia FBPA inh)
CC(C)(C)c1cc(C(=O)N/N=C/c2ccco2)n[nH]1	Cycloheximide cs 33
CC(=O)OCC1OC(C#Cc2ccc(C(C)(C)C)cc2)C=CC1OC(C)=O (stereo unspecified)	none (no result: Cycloheximide cs, Shiga toxin inh, NS1 function inh, LmPK inh)
CN1C2CCC1CC(NC(=O)CSCc1ccc(Cl)cc1Cl)C2 (stereo unspecified)	none
COc1ccccc1NC(=O)CNC(=O)c1ccccc1	none
Cc1csc(NC(=O)c2cc3c(C)nn(Cc4ccccc4Cl)c3s2)n1	Cycloheximide cs 42
CN1CCN(/N=C/c2ccc(-c3ccccc3)cc2)CC1	Cycloheximide cs 49.0, Shiga toxin inh 62.5 (no result: NS1 function inh)
COC(=O)C1=C(C(=O)c2ccccc2)C(c2ccc(O)c(OC)c2)n2nnnc2N1 (stereo unspecified)	none
Cn1c(C(=O)N[C@@H](C(=O)O)c2ccccc2)cc2cc(F)ccc21	none
O=C(c1nc2ccccc2[nH]1)c1ccccc1[N+](=O)[O-]	Cycloheximide cs 32.1, Shiga toxin inh 72.8
CC(=O)Nc1ccc(NS(=O)(=O)c2ccc3c(c2)oc(=O)n3C)cc1	none
CN(C)c1cnn(-c2ccccc2)c(=O)c1Cl	Cycloheximide cs 43, Shiga toxin inh 146
Cc1cccc(/C(N)=N/OC(=O)COc2ccc(Cl)c(C)c2)c1	none
Cc1cc(-c2ccc(Cl)cc2)n2nc(N)nc2n1	none
CCOCCCNC(=O)C(NC(=O)c1ccc(NC(C)=O)cc1)c1ccc(Cl)cc1 (stereo unspecified)	none
Cc1ccc(S(=O)(=O)c2ncccc2N)cc1	none
C/C(CC(=O)Nc1ccc2c(c1)OCCO2)=N\NC(=O)Cc1ccc(Cl)cc1	Shiga toxin inh 129
CCOC(=O)c1c(C)[nH]c(C)c1S(=O)(=O)N1CCN(c2cccc(C)c2)C(C)C1 (stereo unspecified)	none
CN(C)c1ccc(N=Cc2nc(-c3ccccc3)oc2OC(=O)c2cccc(Br)c2)cc1	Cycloheximide cs 40.0, Shiga toxin inh active
Cc1[nH]c2nc3ccccc3n2c(=O)c1CCC(C)C	none (no result: Shiga toxin inh)
COc1cc(/C(C)=N/Nc2ccc(C(=O)O)cc2)cc(OC)c1OC	Cycloheximide cs 70, Shiga toxin inh 171, NS1 function inh inconclusive
CCN1C(=O)/C(=C/c2ccc(C)o2)N(C)C1=S	Cycloheximide cs 16
COc1ccc(NC(=O)C#Cc2ccccc2)cc1OC	Cycloheximide cs 13
O=C(Nc1ccccc1)C1CCCCC1	none
O=C(NC1CCCC1)c1cc2c(ccc3ccccc32)o1	Cycloheximide cs 43.7, Shiga toxin inh 59.6
COc1cc(C=O)ccc1OCc1ccc(Cl)nc1	Cycloheximide cs 40.9, Shiga toxin inh 66.1
O=C(Nc1ccc(Cl)c([N+](=O)[O-])c1)Nc1nc2ccccc2s1	none
CCc1ccc(N(CC(=O)N2CCOCC2)S(C)(=O)=O)cc1	none (no result: Shiga toxin inh)
C[C@]12CC[C@H]3c4ccc(O)cc4CC[C@@H]3[C@H]1CC[C@@H]2OC(=O)CCc1ccccc1	none (no result: Giardia FBPA inh, Cycloheximide cs, Shiga toxin inh, LmPK inh)
CCOC(=O)c1oc2ccccc2c1N	Cycloheximide cs 27, Shiga toxin inh 67
O=C(Nc1ccc(F)c(F)c1)c1cccnc1	none
COc1cc2c(C#N)c(N3CCCC3)nc(N)c2c(N)n1	Giardia FBPA inh 1.3µM, NS1 function inh inconclusive
CC(=O)Nc1cccc(NC(=O)c2ccc([N+](=O)[O-])cc2Cl)c1	none
CC(On1c(-c2ccccc2)nc2ccc(Cl)cc21)C(=O)O (stereo unspecified)	Cycloheximide cs 28, Shiga toxin inh 56
CN1CCC(=NNC(=O)C(=O)Nc2ccc(F)cc2)CC1	Cycloheximide cs 38, Shiga toxin inh 74
S=c1[nH]nc(-c2ccco2)n1C1CCCCC1	NS1 function inh inconclusive, LmPK inh 25.1µM
O=C(c1cc(-c2cccs2)on1)N1CCN(C(c2ccccc2)c2ccccc2)CC1	none
N/C(CC(=O)Nc1ccc(F)c(Cl)c1)=N\OC(=O)c1cccs1	none
COc1ccc(/C(C)=N/Nc2ccc(C(=O)O)cc2)cc1OC	Cycloheximide cs 41
COc1ccc(CCNC(=O)c2ccc(Cl)cc2Cl)cc1	none
O=C(CSc1ncn[nH]1)c1ccc2c(c1)OCO2	Cycloheximide cs 13.7
Cc1ccc(-n2c(SCC(=O)N3CCCCC3)nc(O)c(Cc3ccccc3)c2=O)cc1	none (no result: Giardia FBPA inh)
Clc1cccc(N/N=C(\Cc2nc3ccccc3[nH]2)c2ccccc2)c1	Cycloheximide cs 21, Shiga toxin inh 54
COC(=O)c1cc2c(s1)-c1ccccc1CC2	Cycloheximide cs 62.2, Shiga toxin inh active
CCCn1c(COc2ccc(C(=O)O)cc2)nc2ccccc21	none (no result: Shiga toxin inh)
COC(=O)NC(c1ccc2c(c1)OCO2)C(C(=O)OC)C(=O)OC (stereo unspecified)	none (no result: Cycloheximide cs, Shiga toxin inh, NS1 function inh, LmPK inh)
CSc1ccc(-c2ccco2)nn1	Giardia FBPA inh inconclusive, Cycloheximide cs 25, Shiga toxin inh 127, LmPK inh inconclusive (no result: NS1 function inh)
Cc1c(C(=O)NC2CCN(Cc3ccccc3)C2)oc2ccc(Br)cc12 (stereo unspecified)	Cycloheximide cs 14, Shiga toxin inh 78
COC(=O)C/C=C/[C@@H](C)[C@H](O)c1ccccc1Br	none (no result: Cycloheximide cs, Shiga toxin inh, NS1 function inh, LmPK inh)
COc1ccc(NC(=S)NC(=O)/C=C/c2cccs2)cc1	none (no result: NS1 function inh)
CC(C)CNC(=O)C1CCN(Cc2ccc(OCc3ccccc3)cc2)CC1	Cycloheximide cs 27, Shiga toxin inh 79
CC(C)Cn1nnnc1S(=O)(=O)CC#N	none (no result: Cycloheximide cs, Shiga toxin inh, NS1 function inh, LmPK inh)
Cc1ccc(C(=O)NCCCc2ccccc2)c(Cl)c1	Cycloheximide cs 37 (no result: Shiga toxin inh)
CCN(CC)C(=O)c1cc(-c2ccccc2OC)on1	Cycloheximide cs 37.4, Shiga toxin inh 53.8
CCCc1nn(C)c(C(=O)Nc2cccc(C)c2)c1Cl	Cycloheximide cs 58, Shiga toxin inh 55
